15 molecules from PubChem BioAssay (EPA / NIEHS) can be followed below.

“And” between values parts separate entries of the source, which are not always exact repeats. Identical values can stand only once. A structure can be active in one record and inactive in another. The source made the active and inactive calls. Rule for the calls: active = hit-call score of the fitted dose curve at least 0.9, where 1 is the maximum; inactive = score below 0.9.

Read-out in one experiment: Interleukin-8 (IL8), CXCL8 (gene 3576)
In words: BSK_IMphg_IL8: BioMAP Diversity Plus: IMphg Assay for Interleukin-8 (IL8) Biomarker Activity (AID 2284277). Conditions: primary human endothelial cells with macrophages. Summed up:
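Co-culture of human venular endothelial cells and macrophages exposed to chemicals for 24 h; IL-8 quantified by ELISA and compared against the DMSO baseline, with SRB total-protein staining in parallel cultures for cytotoxicity.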
For the molecule `O=S(=O)(F)C(F)(F)C(F)(F)C(F)(F)C(F)(F)C(F)(F)C(F)(F)C(F)(F)C(F)(F)F`, the result was inactive.
Regarding `FC(F)(F)C(F)(C(F)(F)F)C(F)(F)C(F)(F)CC1CO1` (stereo unspecified), the result was inactive.
The same measure, in the same setting: the result for `O=C(O)C(F)(F)C(F)(F)C(=O)O` reads “inactive”.
The same measure, in the same setting: under `OCC(F)(F)OC(F)(F)C(F)(F)OC(F)(F)C(F)(F)OC(F)(F)CO` stands “inactive”.
On the same count and under the same terms, the result for `NC(=O)C(F)(F)C(F)(F)F` reads “inactive”.
With `COC(=O)C(F)(F)C(F)(F)OC(F)(C(F)(F)F)C(F)(F)OC(F)=C(F)F` (stereo unspecified), the half-maximal activity concentration (AC50) is 1.61 µM (active) and 1.92 µM (active).
As for `C=CC(=O)OCC(F)(F)C(F)F`, the result was inactive.
For `O=C(O)C(F)(OC(F)(F)C(F)(F)C(F)(F)F)C(F)(F)F` (stereo unspecified), the AC50 was 5.95 µM (active) and the result was inactive.
On the same counts, the results for `O=C(O)C(F)(F)OC(F)(F)C(F)(F)OC(F)(F)F` are 22 µM (active) and “inactive”.
`OCC(F)(F)OC(F)(F)C(F)(F)OC(F)(F)C(F)(F)OC(F)(F)F`: the result was inactive.
Still for that read-out and setting: the result for `O=C(O)C(F)(F)OC(F)(F)C(F)(F)OC(F)(F)C(=O)O` reads “inactive”; that for `CC(O)C(F)(F)C(F)(F)F` (stereo unspecified), “inactive”.
As for `OCC(F)(F)OC(F)(F)C(F)(F)OC(F)(F)CO`, the outcome was inactive.
The same measure, in the same setting: under `O=C(O)C=CC(F)(C(F)(F)F)C(F)(F)F` stands “inactive”.

Read-out in another experiment: Intercellular Adhesion Molecule 1 (ICAM1), ICAM1 (gene 3383)
In words: BSK_BE3C_ICAM1: BioMAP Diversity Plus: BE3C Assay for Intercellular Adhesion Molecule 1 (ICAM1) Biomarker Activity (AID 2284278).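 Note: cell-surface ICAM-1 protein level quantified by ELISA.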 Particulars: primary human bronchial epithelial cells. A digest of the protocol:
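Human primary bronchial epithelial cultures; compound added; 24 h incubation; cell-surface ICAM-1 measured by ELISA; signal increase fitted relative to DMSO negative control.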
With `O=S(=O)(F)C(F)(F)C(F)(F)C(F)(F)C(F)(F)C(F)(F)C(F)(F)C(F)(F)C(F)(F)F`, the outcome was inactive.
Same read-out and setting: the result for `FC(F)(F)C(F)(C(F)(F)F)C(F)(F)C(F)(F)CC1CO1` (stereo unspecified) reads “inactive”; that for `O=C(O)C(F)(F)C(F)(F)C(=O)O`, “inactive”.
The same measure, in the same setting: under `OCC(F)(F)OC(F)(F)C(F)(F)OC(F)(F)C(F)(F)OC(F)(F)CO` stands “inactive”; under `NC(=O)C(F)(F)C(F)(F)F`, “inactive”; under `COC(=O)C(F)(F)C(F)(F)OC(F)(C(F)(F)F)C(F)(F)OC(F)=C(F)F` (stereo unspecified), “inactive”.
On to `C=CC(=O)OCC(F)(F)C(F)F`, for which the result was inactive.
Same read-out and setting: under `O=C(O)C(F)(OC(F)(F)C(F)(F)C(F)(F)F)C(F)(F)F` (stereo unspecified) stands “inactive”; under `COP(=O)(CCC(=O)NCO)OC`, “inactive”; under `O=C(O)C(F)(F)OC(F)(F)C(F)(F)OC(F)(F)F`, “inactive”.
`OCC(F)(F)OC(F)(F)C(F)(F)OC(F)(F)C(F)(F)OC(F)(F)F`: the result was inactive.
Regarding `O=C(O)C(F)(F)OC(F)(F)C(F)(F)OC(F)(F)C(=O)O`, the result was inactive.
The same measure, in the same setting: under `CC(O)C(F)(F)C(F)(F)F` (stereo unspecified) stands “inactive”.
As to `OCC(F)(F)OC(F)(F)C(F)(F)OC(F)(F)CO`, the outcome was inactive.
Still for that read-out and setting: under `O=C(O)C=CC(F)(C(F)(F)F)C(F)(F)F` stands “inactive”.

Read-out in a further experiment: Interleukin-8 (IL8), CXCL8 (gene 3576)
In words: BSK_BE3C_IL8: BioMAP Diversity Plus: BE3C Assay for Interleukin-8 (IL8) Biomarker Activity (AID 2284280). Conditions: primary human bronchial epithelial cells. A digest of the protocol: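 ELISA read-out of IL-8 in human lung bronchial epithelial primary cell cultures, 24 h post-dosing; endpoint analysed as signal increase relative to DMSO baseline.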
Turning to `O=S(=O)(F)C(F)(F)C(F)(F)C(F)(F)C(F)(F)C(F)(F)C(F)(F)C(F)(F)C(F)(F)F`, the result was inactive.
Same read-out and setting: under `FC(F)(F)C(F)(C(F)(F)F)C(F)(F)C(F)(F)CC1CO1` (stereo unspecified) stands “inactive”; under `O=C(O)C(F)(F)C(F)(F)C(=O)O`, “inactive”; under `OCC(F)(F)OC(F)(F)C(F)(F)OC(F)(F)C(F)(F)OC(F)(F)CO`, “inactive”.
Same read-out and setting: the result for `NC(=O)C(F)(F)C(F)(F)F` reads “inactive”.
The same measure, in the same setting: under `COC(=O)C(F)(F)C(F)(F)OC(F)(C(F)(F)F)C(F)(F)OC(F)=C(F)F` (stereo unspecified) stands “inactive”; under `C=CC(=O)OCC(F)(F)C(F)F`, “inactive”.
`O=C(O)C(F)(OC(F)(F)C(F)(F)C(F)(F)F)C(F)(F)F` (stereo unspecified): the result was inactive.
As to `COP(=O)(CCC(=O)NCO)OC`, the result was inactive.
Regarding `O=C(O)C(F)(F)OC(F)(F)C(F)(F)OC(F)(F)F`, the outcome was inactive.
On the same count and under the same terms, the result for `OCC(F)(F)OC(F)(F)C(F)(F)OC(F)(F)C(F)(F)OC(F)(F)F` reads “inactive”; that for `O=C(O)C(F)(F)OC(F)(F)C(F)(F)OC(F)(F)C(=O)O`, “inactive”.
Consider `CC(O)C(F)(F)C(F)(F)F` (stereo unspecified), for which the outcome was inactive.
Same read-out and setting: the result for `OCC(F)(F)OC(F)(F)C(F)(F)OC(F)(F)CO` reads “inactive”; that for `O=C(O)C=CC(F)(C(F)(F)F)C(F)(F)F`, “inactive”.
